# Test results reported in the supplement of paper PMC6411743.
# ± gives the standard deviation of the averaged measurements. The full data set covers some 5,400 targets. This sample favours those with the largest changes.
# Biological target: T1, UniProt Q13188|Q13188-2
# T1 sequence (whole entry): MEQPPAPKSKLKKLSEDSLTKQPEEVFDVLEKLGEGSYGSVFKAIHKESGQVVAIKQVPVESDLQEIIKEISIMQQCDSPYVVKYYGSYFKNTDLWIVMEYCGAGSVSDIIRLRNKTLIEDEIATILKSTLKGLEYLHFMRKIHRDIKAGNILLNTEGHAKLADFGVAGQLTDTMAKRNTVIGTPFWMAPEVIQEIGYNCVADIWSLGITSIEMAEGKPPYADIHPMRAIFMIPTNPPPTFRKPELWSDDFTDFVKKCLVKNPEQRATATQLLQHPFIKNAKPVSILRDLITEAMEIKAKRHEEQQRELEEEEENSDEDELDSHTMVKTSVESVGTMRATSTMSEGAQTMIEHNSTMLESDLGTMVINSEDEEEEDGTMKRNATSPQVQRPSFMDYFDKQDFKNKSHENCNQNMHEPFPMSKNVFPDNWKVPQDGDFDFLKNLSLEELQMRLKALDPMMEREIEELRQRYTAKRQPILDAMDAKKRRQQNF
# Experiment: NP40-soluble protein abundance relative to vehicle (solubility fold change) (ratio); higher = more soluble protein in presence of GTP
# Protocol: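 Solubility proteome profiling in Jurkat crude lysate. Lysate was treated with Mg-GTP (0.1-10 mM) for 10 min at room temperature and 3 min at 37 °C, then solubilised with 0.8% NP40 and benzonase, followed by ultracentrifugation. Proteins were quantified by TMT10 LC-MS/MS; the value is the NP40-soluble abundance relative to the NP40-processed vehicle, from 3 independent experiments.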
smiles,measurement,setting,value
Nc1nc2c(ncn2[C@@H]2O[C@H](COP(=O)(O)OP(=O)(O)OP(=O)(O)O)[C@@H](O)[C@H]2O)c(=O)[nH]1 [guanosine triphosphate],NP40-soluble protein abundance,concentration: 0.1mM,0.978 ± 0.064
same,NP40-soluble protein abundance,concentration: 0.5mM,0.985 ± 0.036
same,NP40-soluble protein abundance,concentration: 1mM,0.98 ± 0.057
same,NP40-soluble protein abundance,concentration: 2mM,0.982 ± 0.048
same,NP40-soluble protein abundance,concentration: 4mM,0.96 ± 0.049
same,NP40-soluble protein abundance,concentration: 6mM,0.948 ± 0.052
same,NP40-soluble protein abundance,concentration: 8mM,0.972 ± 0.071
same,NP40-soluble protein abundance,concentration: 10mM,0.973 ± 0.088
